Our source for the composite z-score and z-score values is PubChem BioAssay.

Assay [1] has as its system Plasmodium falciparum Sir2 (PF13_0152, Sir2A). Description: Plasmodium falciparum Sir2A binding compounds – biochemical, small-molecule microarray, 635 nm fluorescence, primary screen (AID 1098).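 Also: score merges spot fluorescence intensity with its signal-to-noise ratio.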 The following applies: fluorescence 635 nm, higher = more signal.
A short description of assay [2]: probe aDKK1 binding to arrayed compounds – biochemical, biotinylated probe, 635/667 nm fluorescence, primary screen (AID 1099).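 Also: score merges 667nm spot fluorescence with signal to noise across triplicate slides.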 Conditions: small-molecule microarray, higher = more signal.
Assay [3] is described as follows: probe aCHRDL2 binding to arrayed compounds – biochemical, biotinylated probe, 635/667 nm fluorescence, primary screen (AID 1100). Conditions: small-molecule microarray, higher = more signal.
Assay [4] can be described thus: change in splice reporter luminescence, either direction, cell-based, HEK293, spliceosome inhibition project, primary screen (AID 1101).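 Also: HEK293 cells carrying a splicing-competent luciferase reporter gene; test concentration not given here.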 The following applies: HEK293 splicing luciferase reporter, 24 h, higher = more signal, called active from +8 up or from −8 down. Background: Reporter assays use an easily measured gene product as a stand-in for the process of interest.

For assay [5], the target named is Fibroblast growth factor 10 (Homo sapiens) (UniProt O15520). Description: compounds binding fibroblast growth factor 10 – biochemical, small-molecule microarray, 635 nm fluorescence, primary screen (AID 1102). The following applies: FGF10 binding, fluorescence 635 nm, higher = more signal.
Fibroblast growth factor 10 (Homo sapiens), sequence (O15520 whole entry, looked up): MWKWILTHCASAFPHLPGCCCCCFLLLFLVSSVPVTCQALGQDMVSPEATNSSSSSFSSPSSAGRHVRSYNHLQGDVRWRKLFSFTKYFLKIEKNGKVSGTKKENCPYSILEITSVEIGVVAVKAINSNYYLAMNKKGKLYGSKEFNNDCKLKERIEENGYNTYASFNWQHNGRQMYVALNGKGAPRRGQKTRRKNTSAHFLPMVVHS
The subject of assay [6] is glycogen synthase kinase-3 (GSK3A per assay name; protocol says GSK3B). Briefly: compounds binding glycogen synthase kinase-3 – biochemical, small-molecule microarray, 635 nm fluorescence, GSK3A, primary screen (AID 1103). Also: the record names both GSK3A and GSK3B. Conditions: fluorescence 635 nm, higher = more signal.
Assay [7] has as its target Epidermal growth factor receptor (Homo sapiens) (UniProt P00533). Briefly: compounds binding epidermal growth factor receptor – biochemical, small-molecule microarray, 635 nm fluorescence, primary screen (AID 1104).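 Also: score merges 667 nm emission intensity with spot signal to noise over triplicate slides.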 Conditions: EGFR binding, higher = more signal.
Assay [8] addresses Follistatin-related protein 3 (Homo sapiens) (UniProt O95633). Description: compounds binding follistatin-related protein 3 – biochemical, small-molecule microarray, 635 nm fluorescence, primary screen (AID 1105).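 Also: score merges emission near 667 nm and signal to noise per printed spot across three slides.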 Conditions: FSTL3 binding, higher = more signal.
Assay [9] has as its target Dickkopf-related protein 1 (Homo sapiens) (UniProt O94907). Briefly: small molecules binding DKK1 protein – biochemical, small-molecule microarray, 635 nm fluorescence scan, primary screen (AID 1106).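 Also: score merges emission near 667 nm with signal to noise over three replicate slides.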 The following applies: higher = more signal.
Assay [10] concerns Inhibin beta A chain (activin A). Description: small molecules binding activin A – biochemical, small-molecule microarray, 635 nm fluorescence scan, primary screen (AID 1107).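 Also: mouse activin A protein probed at 4.33 µg/mL on printed slides; score merges bound-protein fluorescence near 667 nm with spot signal-to-noise.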 Conditions: INHBA, higher = more signal.
The subject of assay [11] is Human papillomavirus type 1a protein E7 (residues 44-93). Briefly: small molecules binding HPV E7 44-93 – biochemical, small-molecule microarray, residues 44-93, 635 nm fluorescence, primary screen (AID 1108).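 Also: E7 fragment applied at 1 µg/mL in TBST for 1 h at 4 C; score combines spot fluorescence with its signal to noise ratio.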 The following applies: fluorescence 635 nm, higher = more signal.
A short description of assay [12]: hepatitis C replication reporter changes, two-sided – Huh7 cells, luciferase reporter, HCV replication inhibitor project, primary screen (AID 1109).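 Also: huh7 hepatoma cells harbouring a luciferase neomycin HCV replicon reporter; luciferase luminescence as measure of HCV replicon replication; test concentration not given here.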 The following applies: Huh7 HCV replicon luciferase reporter, 48 h; higher = more signal.
The target in assay [13] is Left-right determination factor 2 (Homo sapiens) (UniProt O00292). Briefly: small molecules binding LEFTY2 protein – biochemical, small-molecule microarray, 635 nm fluorescence scan, primary screen (AID 1110). The following applies: higher = more signal.
Left-right determination factor 2 (Homo sapiens), sequence (O00292 whole entry, looked up): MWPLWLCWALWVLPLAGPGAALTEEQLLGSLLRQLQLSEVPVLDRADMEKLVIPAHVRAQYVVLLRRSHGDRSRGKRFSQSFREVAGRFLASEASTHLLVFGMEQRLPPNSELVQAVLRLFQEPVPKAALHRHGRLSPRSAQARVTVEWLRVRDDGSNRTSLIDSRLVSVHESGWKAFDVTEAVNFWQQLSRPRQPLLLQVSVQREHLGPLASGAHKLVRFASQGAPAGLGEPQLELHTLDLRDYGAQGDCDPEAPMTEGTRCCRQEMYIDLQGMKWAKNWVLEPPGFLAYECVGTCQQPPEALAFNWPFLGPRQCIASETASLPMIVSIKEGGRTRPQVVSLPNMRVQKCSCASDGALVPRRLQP
Assay [14] addresses Calmodulin-1 (Homo sapiens) (UniProt P0DP23). Briefly: small molecules binding calmodulin-1 with EGTA – biochemical, small-molecule microarray, Cy5-labelled CALM1, profiling panel (AID 1111).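 Also: labelled calmodulin applied in Tris saline Tween buffer holding calcium plus EGTA and DTT.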 Conditions: Cy5-CALM1 binding fluorescence, higher = more signal.
Assay [15] has the same target. Description: small molecules binding Ca-loaded calmodulin-1 – biochemical, small-molecule microarray, Cy5-labelled CALM1, plus calcium, artefact control for SMM control-protein annotation, profiling panel (AID 1112).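 Also: score merges spot fluorescence with signal to noise from triplicate slides.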 The following applies: Cy5-CALM1 binding fluorescence, higher = more signal.
Assay [16] can be described thus: probe aWnt5a binding to arrayed compounds – biochemical, biotinylated probe, 635/667 nm fluorescence, primary screen (AID 1113).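 Also: score merges 667 nm fluorescence intensity with signal-to-noise per printed feature.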 Conditions: small-molecule microarray, higher = more signal.
Assay [17] is described as follows: probe aShh binding to arrayed compounds – biochemical, biotinylated probe, 635/667 nm fluorescence, primary screen (AID 1114).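 Also: probe is biotin-labelled aShh protein from a stem cell growth factor screen; measures binding of labelled protein to compounds printed on the slide; score merges feature fluorescence at 667 nm with signal-to-noise.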 The following applies: small-molecule microarray, higher = more signal.
Assay [18] in a line: probe aNog binding to arrayed compounds – biochemical, biotinylated probe, 635/667 nm fluorescence, primary screen (AID 1115).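 Also: probe is biotinylated aNog protein used at 0.15 µg/mL for 1 h at 4 C; z-score combines 667 nm fluorescence of each spot with its signal to noise.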 Conditions: small-molecule microarray, higher = more signal.
Assay [19] concerns the target Torsin-1A-interacting protein 1 (Homo sapiens) (UniProt Q5JTV8). Briefly: compound microarray binding of lysate hLAP1 – cell lysate, small-molecule microarray, COS7 lysate, 635/667 nm fluorescence, primary screen (AID 1116). The following applies: 635 nm fluorescence, higher = more signal.
Assay [20] deals with Alpha-bungarotoxin (Bungarus multicinctus) (UniProt P60615). Briefly: compounds binding labelled alpha-BTX control protein – biochemical, small-molecule microarray, Alexa647 label, 635/667 nm fluorescence, artefact control for SMM control protein annotation, profiling panel (AID 1117). Conditions: alpha-BTX-A647 binding fluorescence, higher = more signal.
Alpha-bungarotoxin (Bungarus multicinctus), sequence (P60615 whole entry, looked up): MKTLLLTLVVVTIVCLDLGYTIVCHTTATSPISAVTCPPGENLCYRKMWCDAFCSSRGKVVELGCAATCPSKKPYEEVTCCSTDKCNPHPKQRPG

Activity calls are given as the source filed them.

Epidermal growth factor receptor (Homo sapiens), sequence (P00533 whole entry, looked up): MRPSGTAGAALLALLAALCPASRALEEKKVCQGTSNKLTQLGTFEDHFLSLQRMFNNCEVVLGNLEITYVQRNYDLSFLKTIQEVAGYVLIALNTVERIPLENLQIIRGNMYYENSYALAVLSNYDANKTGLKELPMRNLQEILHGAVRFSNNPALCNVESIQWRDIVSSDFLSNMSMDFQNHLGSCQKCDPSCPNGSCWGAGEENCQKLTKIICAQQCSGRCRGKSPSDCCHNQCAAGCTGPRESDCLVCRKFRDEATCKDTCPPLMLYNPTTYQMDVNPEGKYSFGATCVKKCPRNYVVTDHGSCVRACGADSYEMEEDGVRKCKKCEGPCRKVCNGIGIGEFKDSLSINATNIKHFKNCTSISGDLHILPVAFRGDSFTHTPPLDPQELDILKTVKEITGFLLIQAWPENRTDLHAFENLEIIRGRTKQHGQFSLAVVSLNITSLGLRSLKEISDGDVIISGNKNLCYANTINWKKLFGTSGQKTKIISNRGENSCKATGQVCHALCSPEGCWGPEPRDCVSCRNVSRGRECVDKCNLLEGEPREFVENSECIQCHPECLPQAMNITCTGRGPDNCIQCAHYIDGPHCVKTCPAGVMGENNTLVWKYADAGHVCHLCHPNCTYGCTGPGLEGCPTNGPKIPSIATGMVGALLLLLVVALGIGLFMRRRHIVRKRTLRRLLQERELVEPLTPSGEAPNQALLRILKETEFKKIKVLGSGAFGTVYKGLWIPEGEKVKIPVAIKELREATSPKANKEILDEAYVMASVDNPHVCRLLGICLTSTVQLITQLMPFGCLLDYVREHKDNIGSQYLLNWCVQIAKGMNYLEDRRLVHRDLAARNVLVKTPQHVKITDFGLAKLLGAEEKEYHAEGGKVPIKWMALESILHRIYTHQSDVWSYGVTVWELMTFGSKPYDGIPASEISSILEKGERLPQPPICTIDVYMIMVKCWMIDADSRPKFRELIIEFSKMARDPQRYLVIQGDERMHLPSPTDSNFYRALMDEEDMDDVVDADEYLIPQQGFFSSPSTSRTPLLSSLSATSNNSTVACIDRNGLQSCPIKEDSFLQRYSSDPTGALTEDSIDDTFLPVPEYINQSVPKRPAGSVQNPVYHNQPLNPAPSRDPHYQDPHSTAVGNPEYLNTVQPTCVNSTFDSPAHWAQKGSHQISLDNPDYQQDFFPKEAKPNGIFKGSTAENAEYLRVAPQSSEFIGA
Torsin-1A-interacting protein 1 (Homo sapiens), sequence (Q5JTV8 whole entry, looked up): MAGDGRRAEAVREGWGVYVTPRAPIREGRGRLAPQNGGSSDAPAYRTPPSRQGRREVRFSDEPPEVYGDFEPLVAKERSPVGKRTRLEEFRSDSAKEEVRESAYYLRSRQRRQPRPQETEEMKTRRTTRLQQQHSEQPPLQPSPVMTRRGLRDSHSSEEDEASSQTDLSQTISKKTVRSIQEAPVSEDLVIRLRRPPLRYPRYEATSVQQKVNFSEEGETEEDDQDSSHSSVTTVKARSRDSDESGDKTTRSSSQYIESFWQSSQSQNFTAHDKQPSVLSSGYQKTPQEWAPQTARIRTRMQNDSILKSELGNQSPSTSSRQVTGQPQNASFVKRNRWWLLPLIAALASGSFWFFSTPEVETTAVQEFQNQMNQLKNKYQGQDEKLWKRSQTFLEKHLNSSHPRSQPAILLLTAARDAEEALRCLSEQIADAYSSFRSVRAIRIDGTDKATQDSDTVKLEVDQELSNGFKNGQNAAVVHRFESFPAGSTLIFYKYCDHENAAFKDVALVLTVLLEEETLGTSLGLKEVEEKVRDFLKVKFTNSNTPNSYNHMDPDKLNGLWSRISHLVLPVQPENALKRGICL
Dickkopf-related protein 1 (Homo sapiens), sequence (O94907 whole entry, looked up): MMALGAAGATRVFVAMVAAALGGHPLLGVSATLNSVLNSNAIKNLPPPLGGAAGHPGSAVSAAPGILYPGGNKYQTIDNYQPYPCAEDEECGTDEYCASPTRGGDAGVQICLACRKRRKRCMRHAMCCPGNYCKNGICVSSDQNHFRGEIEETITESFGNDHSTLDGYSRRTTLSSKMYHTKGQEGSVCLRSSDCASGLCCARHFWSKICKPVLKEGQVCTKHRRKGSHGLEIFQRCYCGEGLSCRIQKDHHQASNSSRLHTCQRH
Follistatin-related protein 3 (Homo sapiens), sequence (O95633 whole entry, looked up): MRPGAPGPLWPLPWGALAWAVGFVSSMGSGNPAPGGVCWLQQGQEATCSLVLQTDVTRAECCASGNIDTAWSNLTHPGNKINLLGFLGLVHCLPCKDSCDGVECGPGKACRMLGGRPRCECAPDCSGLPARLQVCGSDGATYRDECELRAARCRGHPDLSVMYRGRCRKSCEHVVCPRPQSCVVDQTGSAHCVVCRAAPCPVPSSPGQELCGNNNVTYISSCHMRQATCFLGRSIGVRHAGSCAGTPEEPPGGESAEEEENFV

As to `COC(=O)[C@@]1(Cc2ccccc2)[C@H]2c3cc(C(=O)N(C)C)n(Cc4ccccc4)c3C[C@H]2CN1C(=O)c1ccccc1`, the composite z-score is 1.05 in assay [1]; 0.855 in [2]; 0.816 in assay [3]; 0.69 in [5]; -0.0617 in assay [6]; -0.262 in assay [7]. Also, the composite z-score in assay [8] was 0.383; in assay [9], -0.61; in assay [10] it was 0.735; in [11], 0.104; in assay [13], -0.586; in assay [14] it was 0.733. Besides, the composite z-score in [15] amounted to 0.0453; in [16], 0.3; in assay [17], 1.63; in assay [18], 0.837; in assay [19], 0.706; in assay [20], 0.273. The z-score is -1.03 (inactive) in assay [4] and -1.13 in assay [12].

With `Cc1ccc(S[C@]2(C(=O)NCC(C)C)CC(=O)N(Cc3ccccc3)[C@@H]2c2ccc(CO)cc2)cc1`, the composite z-score is 0.959 in [1]; -0.0941 in assay [2]; 1.09 in assay [3]; -0.514 in assay [5]; -0.919 in [6]; -1.14 in [7]. Also, the composite z-score in assay [8] is -0.979; in assay [9], -1.06; in [10] it was -0.417; in [11], 0.725; in assay [13], -1.83; in assay [14], -0.624. Besides, the composite z-score in assay [15] was -0.249; in assay [16], -0.141; in assay [17] it was -0.0904; in assay [18], 0.596; in assay [19], 0.769; in assay [20], 0.147. The z-score in assay [4] is 0.00364 (inactive); in [12], -1.99.

For `[N-]=[N+]=NCc1ccccc1C[C@]1(C(=O)NCC(O)CO)COC(c2ccc(OCCCO)cc2)=N1` (stereo not given in full), the composite z-score in assay [1] is 1.08; in assay [2], 1.22; in assay [3], 1.5; in assay [5], -0.0207; in assay [6], -0.493; in [7], -1.13. In addition, the composite z-score in assay [8] is 0.324; in assay [9] it was -0.372; in assay [10] it was 0.462; in [11], 0.912; in [13] it was -0.645; in [14], 2.44. Further, the composite z-score in assay [15] is 0.911; in assay [16], 0.188; in assay [17], -0.0341; in assay [18], 1.17; in assay [19], 3.34; in assay [20], 3.01. Also, the z-score in [4] was 1.1 (inactive); in assay [12] it was -1.84.

For the compound `CC(C)[C@H]1COC(=O)N1C(=O)[C@H]1[C@@H](c2ccccc2)N(c2ccccc2)O[C@@H]1C`, the composite z-score in assay [1] is 0.22; in assay [2], -0.139; in assay [3], -0.273; in assay [5], 0.521; in assay [6], 0.474; in [7] it was 0.218. In addition, the composite z-score amounted to 1.04 in assay [8]; 0.517 in assay [9]; 0.264 in assay [10]; 0.359 in [11]; 0.729 in [13]; 0.35 in assay [14]. In addition, the composite z-score in assay [15] was -0.434; in assay [16], -0.1; in assay [17] it was -0.206; in assay [18], 0.0373; in assay [19], 0.15; in assay [20] it was 0.107. Moreover, the z-score in assay [4] was 0.145 (inactive); in assay [12] it was -0.383.

`C[N+](C)(C)CCCC[C@@H]1NC(=O)[C@@H]2C[C@H](C(=O)NCCCCCCNC(=O)CS)[C@H](c3cccc(OCCO)c3)N2C1=O`: the composite z-score in [1] is 1.58; in assay [2], -0.209; in assay [3], 0.111; in [5], 0.0947; in assay [6], -0.755; in assay [7], -1.01. The composite z-score in assay [8] was -0.0324; in [9] it was 0.383; in [10] it was 0.439; in assay [11], -0.568; in assay [13], 0.382; in assay [14], -0.485. The composite z-score in assay [15] was -0.467; in [16], -0.233; in [17], -0.0553; in assay [18], -0.331; in assay [19], 0.567; in assay [20], 2.15. Further, the values for the z-score in [4] and in assay [12] were -0.451 (inactive) and -0.154, respectively.
